# Results reported in PubChem BioAssay AID1030 (National Center for Advancing Translational Sciences (NCATS), 2008).
# The campaign covered roughly 220,000 compounds. About 16,000 (7.3%) were called active. Where a call stands in place of a potency, no number is given. Inconclusive results (about 25%) are left out. For the sample, actives were picked, then their nearest neighbours and some compounds at random. Unmarked numbers belong to inactive results. Calls come from the whole dose curve; as a rule, active = well fitted inhibition curve with a large enough effect (not every such curve was filed as active); inconclusive = small, poorly fitted or top-dose-only effect, or another doubt; inactive = no such curve, though single readings can be large or run the other way. Peptide text beside a SMILES is read from it. * marks the point of attachment. OPac = O=C(CO*)c1ccccc1; Bz = O=C(c1ccccc1)*
# Biological target: Aldehyde dehydrogenase 1A1 (Homo sapiens) (UniProt P00352)
# Sequence (P00352 whole entry, looked up): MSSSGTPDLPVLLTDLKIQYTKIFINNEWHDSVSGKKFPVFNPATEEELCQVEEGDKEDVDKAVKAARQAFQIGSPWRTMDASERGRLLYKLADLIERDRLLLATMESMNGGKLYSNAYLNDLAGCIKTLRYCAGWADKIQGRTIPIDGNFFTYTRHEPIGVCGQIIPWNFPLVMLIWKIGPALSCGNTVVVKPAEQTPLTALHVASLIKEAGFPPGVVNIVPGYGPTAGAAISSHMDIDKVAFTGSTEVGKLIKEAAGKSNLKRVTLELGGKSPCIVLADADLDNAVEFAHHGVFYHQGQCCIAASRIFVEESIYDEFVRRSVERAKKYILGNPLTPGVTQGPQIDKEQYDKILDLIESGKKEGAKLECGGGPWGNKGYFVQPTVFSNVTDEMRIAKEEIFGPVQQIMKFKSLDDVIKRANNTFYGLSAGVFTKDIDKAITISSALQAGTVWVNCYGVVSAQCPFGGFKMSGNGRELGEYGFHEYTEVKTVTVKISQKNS
# Assay: qHTS Assay for Inhibitors of Aldehyde Dehydrogenase 1 (ALDH1A1)
# Details: Purified ALDH1A1, NADH fluorescence, propionaldehyde substrate; series mostly up to 75.3 µM
# Potency is the fitted concentration of half-maximal effect.
Structure (SMILES),Potency,"activity, negative = inhibition"
Cc1ccc(NC(=O)N2CCC(C(=O)NCc3ccc(F)cc3)CC2)cc1,inactive,–
Cc1ccnc2nc(C(=O)Nc3nnc(-c4ccccc4)o3)nn12,inactive,–
CC(=C/c1ccccc1)/C=N/NC(=O)c1cc(C)oc1C,inactive,–
COc1ccccc1C(=O)N1CC2(C)CC1CC(C)(C)C2 (stereo unspecified),inactive,–
COC(=O)C(C(=O)OC)[C@@H](NC=O)c1ccccc1,inactive,–
CC(=O)NC(NC(=S)Nc1c(C)n(C)n(-c2ccccc2)c1=O)C(Cl)(Cl)Cl (stereo unspecified),inactive,–
CCOc1ccc(CCN2C(=O)c3cccnc3C2=O)cc1OCC,inactive,–
CCn1c(COc2ccccc2)nnc1SCC(=O)NCc1ccco1,inactive,–
O=C(/C=C\NCC(=O)c1ccccc1)c1ccccc1,2.51 µM (active),–
O=C(NNC(=S)Nc1ccc(Br)cc1Cl)c1ccco1,12.6 µM (active),–
COc1ccc(CCN(C(=O)COc2ccccc2)c2nc(-c3ccccc3)cs2)cc1OC,inactive,–
CCOC(=O)CSc1nc2c(sc(=S)n2CCc2ccccc2)c(=O)n1Cc1ccco1,31.6 µM (active),–
CCCNC(=O)c1c(Cl)cnn1-c1ccc(C)cc1,inactive,–
COc1ccc(/C(C)=N/NC(=O)CCC(=O)Nc2ccc(Cl)cc2Cl)c(OC)c1,inactive,–
COc1ccccc1N(CC(=O)Nc1ccc(C(F)(F)F)cc1)S(C)(=O)=O,inactive,–
O=C(c1snnc1-c1ccccc1)N1CCOCC1,inactive,–
CSCCC(=O)N1CCCC(CNC(=O)c2ccccc2Cl)C1 (stereo unspecified),inactive,–
COc1cccc(-n2c(=S)[nH]c3c(oc4ccccc43)c2=O)c1,inactive,–
COc1ccc(CCNC(=O)C(Sc2ccccn2)c2ccccc2)cc1OC (stereo unspecified),inactive,–
O=C(Nc1ccccc1)c1cc2ccccc2[nH]1,inactive,–
COc1ccc(/C=C2\SC(=N)N(c3ccc(F)cc3)C2=O)cc1,inactive,–
Cc1cccc(NC(=O)CSc2nnc(-c3ccco3)o2)c1,inactive,–

Structure (SMILES),Potency,"activity, negative = inhibition"
COc1ccccc1OCCC(=O)OCC(=O)NCc1ccccc1,inactive,–
CCOCC(=O)Nc1ncc(S(=O)(=O)c2ccc([N+](=O)[O-])cc2)s1,3.55 µM (active),–
CC(=O)c1c(-c2ccccc2)c2ccccc2[nH]c1=O,inactive,–
COc1cc(/C=N/O)ccc1OCc1ccc([N+](=O)[O-])cc1,inactive,–
COc1ccc(NC(=O)C(Br)C(C)C)cc1 (stereo unspecified),inactive,–
CCCCCCCCc1c(O)nc(-n2[nH]c(C)c(CCO)c2=O)[nH]c1=O,inactive,–
Cn1cnnc1SCc1nnc(-c2ccccc2Br)o1,inactive,–
CSc1ccccc1C(=O)NCc1ccccc1,inactive,–
Cc1csc(/N=C/N(C)C)c1C#N,inactive,–
COc1ccc(Cl)cc1NC(=O)NC(C)C(C)(C)C (stereo unspecified),inactive,–
COc1cc(COCC(O)CN2CCN(Cc3ccc4c(c3)OCO4)CC2)cc(OC)c1OC (stereo unspecified),inactive,–
COc1cc2sc(C)nc2cc1C,inactive,–
CCC(C)NCC(=O)Nc1ccc([N+](=O)[O-])cc1C(=O)Nc1ccccc1F (stereo unspecified),inactive,–
O=C(CNC(=O)c1ccccc1)NCC(=O)OCC(=O)c1ccccc1 (Bz-Gly-Gly-OPac),inactive,–
CC1Cc2cc(/C(O)=C3\C(=O)C(=O)N(CCN4CCOCC4)C3c3ccccc3F)ccc2O1 (stereo unspecified),inactive,–
NC(=O)C1CCN(C(=O)COc2cccc3cccnc23)CC1,inactive,–
COCCn1nnnc1C(c1ccccc1Cl)N1CCN(c2ccccc2OC)CC1 (stereo unspecified),inactive,–
CC(=O)N1CCc2cc(S(=O)(=O)Nc3ccccc3N3CCN(C)CC3)ccc21,inactive,–
COc1ccc(C2CC(c3cccs3)=NN2C(=O)CSc2nnc(N)s2)cc1OC (stereo unspecified),inactive,–
NS(=O)(=O)c1ccc(CNC(=O)c2ccc(Cl)cc2[N+](=O)[O-])cc1,inactive,–
Cc1ccc(CN2CCN(Cc3cn(C)nc3-c3ccccc3)CC2CCO)o1 (stereo unspecified),inactive,–
COc1cc(C(=O)N[C@@H](C)C(=O)NCc2ccco2)cc(OC)c1OC,inactive,–

Structure (SMILES),Potency,"activity, negative = inhibition"
COc1ccnc(Oc2ccccc2)c1-c1ncn[nH]1,inactive,–
CN(C)c1ccc(C=NCCc2ccc(S(N)(=O)=O)cc2)cc1,0.708 µM (active),–
CCCCN(CC)CCNC(=O)CCNC(=O)Cn1ccc2ccccc2c1=O,inactive,–
CCOC(=O)c1ccc(-c2ccc(C(=O)Nc3cccnc3)o2)cc1,22.4 µM (active),–
Cn1c(CCC(=O)OCC(=O)NCc2ccccc2Cl)nc(=O)c2ccccc21,inactive,–
CCCCC(=O)NNC(=S)NC(=O)C(c1ccccc1)c1ccccc1,inactive,–
CCSc1nc(C)c(CCOc2cccc(C)c2)c(=O)[nH]1,inactive,–
O=CN1CCN(C2CC(=O)N(c3ccc4c(c3)OCO4)C2=O)CC1 (stereo unspecified),12.6 µM (active),–
CC(C)C(=O)NC(=S)Nc1ccccc1F,inactive,–
CCC1C/C(=C/c2cccs2)C(=O)/C(=C/c2cccs2)C1 (stereo unspecified),inactive,–
C/C(=N\NC(=O)c1cccc(N2CCCC2=O)c1)c1ccc(N)cc1,inactive,–
CCOC(=O)c1c(/N=C/C2C(=O)CC(C)(C)CC2=O)sc(C)c1C,2.24 µM (active),–
CCOC(=O)c1sc(/N=C/C2=C(O)CC(C)(C)CC2=O)c(C(=O)OCC)c1C,11.2 µM (active),–
O=[N+]([O-])c1ccc(N/N=C/c2ccccc2)cc1,14.1 µM (active),–
COc1ccccc1C(=O)NNC(=O)c1ccc(NC(=O)c2ccccc2)cc1,inactive,–
COC(=O)c1c(NC(=O)CN(c2ccc(C)c(C)c2)S(C)(=O)=O)sc2c1CCCC2,inactive,–
CN1CCN(C(CNS(=O)(=O)c2cccs2)c2cccnc2)CC1 (stereo unspecified),inactive,–
COc1ccc(-c2nnc(SCC(=O)c3ccco3)n2-c2ccccc2)cc1,inactive,–
OC(COc1ccc(CN2CCSCC2)cc1)CN1CCCCC1 (stereo unspecified),inactive,–
O=C(NNC(=S)NCc1ccccc1)c1ccc(OC(F)F)cc1,inactive,–
COc1ccc(C(C[N+](=O)[O-])n2nc(C)cc2C)cc1 (stereo unspecified),10 µM (active),–
COc1ccc(NC(=S)NCC2CCN(c3ccc(OC)cc3)C2)cc1 (stereo unspecified),35.5 µM (active),–

Structure (SMILES),Potency,"activity, negative = inhibition"
COc1cc(NC(=O)COc2ccccc2Cl)ccc1NC(=O)C(C)C,inactive,–
CCc1c(C)nc2c(OC)cccc2c1Cl,inactive,–
CN1CCN(c2ccc(CNS(=O)(=O)c3cccc(F)c3)cc2)CC1,inactive,–
CCOc1ccc(Br)cc1S(=O)(=O)Nc1ccc(C(=O)OC(C)C(=O)N(C)c2ccccc2)cc1 (stereo unspecified),inactive,–
COc1ccccc1-c1nnc(SCC(=O)Nc2cc(C)on2)o1,inactive,–
C=CCNC(=O)COC(=O)CNC(=O)c1cc(Cl)cc([N+](=O)[O-])c1,inactive,–
CCCCn1c(=O)c(C(C)=O)c(O)c2ccccc21,inactive,–
CCCC(=O)Nc1cc(OCC)c(NC(=O)NC2CCCCC2)cc1OCC,inactive,–
COC(=O)c1c(C(=O)OC)c2n(c1C)CCS2,inactive,–
O=C(CCNS(=O)(=O)c1ccc(Br)s1)NCc1ccccc1Cl,inactive,–
CC(C)(C)OC(=O)N1CCC(NC(=O)c2[nH]cnc2C(=O)N[C@@H](Cc2ccccc2)C(=O)OCc2ccccc2)CC1,inactive,–
COc1cccc(OC)c1CN(C)C(=O)c1cnccc1C(F)(F)F,inactive,–
O=c1c(Cl)c(NCc2ccc(F)cc2Cl)cnn1C12CC3CC(CC(C3)C1)C2,15.8 µM (active),–
CCCCC(=O)Nc1nc(C)c(-c2csc(Nc3ccc(Cl)cc3)n2)s1,11.2 µM (active),–
COc1ccccc1OCc1ccc(C(=O)N2CCN(C)CC2)o1,inactive,–
COC(=O)CCCC1=CC2=CC(=O)C(C)(OC(=O)c3cccs3)C(=O)C2=CN1c1ccc(CO)cc1 (stereo unspecified),–,3.06% [at 13.5 µM]
CCOC(=O)C1Sc2[nH]c(=O)sc2C(c2ccc(Cl)cc2)C1C(=O)OCC (stereo unspecified),11.2 µM (active),–
CCOC(=O)CSc1ccccn1,inactive,–
CCOC(=O)c1sc(NC(=O)CCN2CCOCC2)c(C(=O)OCC)c1C,17.8 µM (active),–
COc1cc(/C=N/O)cc(Br)c1OCc1cccc(Cl)c1,inactive,–
O=C(Cc1ccc([N+](=O)[O-])cc1)N/N=C/c1ccco1,inactive,–
CCC1(C)Cc2c(sc3[nH]c(=S)n(Cc4ccccc4)c(=O)c23)CO1 (stereo unspecified),inactive,–

Structure (SMILES),Potency,"activity, negative = inhibition"
COc1ccc(N2CCN(C(=O)CSc3nc4cc(OC)c(OC)cc4cc3C#N)CC2)cc1,14.1 µM (active),–
O=c1[nH]c(=S)[nH]c2[nH]c(=S)[nH]c12,10 µM (active),–
Cc1cccc(C(=O)Nc2ccc3c(c2)C(=O)N(CC(C)C)C3=O)c1,2.82 µM (active),–
CC(=O)Nc1ccc(S(=O)(=O)Nc2ccc(N3CCOCC3)c(F)c2)cc1,inactive,–
CCCc1nc2sc3c(c2c(=O)n1NC(=O)CCCl)CCCC3,14.1 µM (active),–
Cc1ccsc1C1C(C#N)=C(N)OC2=C1C(=O)CC(C)C2 (stereo unspecified),inactive,–
CC(C)C(=O)Nc1c(O)c2ccccc2[nH]c1=O,inactive,–
CC1CC(C)CN(C(=O)CSc2nnc(CSc3ncccn3)n2C)C1 (stereo unspecified),inactive,–
COc1ccc(OCC(=O)Nc2nnc(-c3ccco3)s2)cc1,22.4 µM (active),–
CCn1c(SCC(=O)NCC2CCCO2)nc2cc(S(=O)(=O)N3CCCCC3)ccc21 (stereo unspecified),inactive,–
Cc1cc(C)nc(N/N=C/c2c(C)oc3ccccc23)n1,inactive,–
CCOC(=O)N1CCN(C(=O)c2cn(C)c3ccc(S(=O)(=O)N4CCCC4)cc3c2=O)CC1,inactive,–
CCCCOC(=O)Cn1c(=O)n(CC(=O)OCCCC)c2cc(C)ccc21,inactive,–
CCn1c(=O)cc(SCC(=O)NCCC2=CCCCC2)c2ccccc21,14.1 µM (active),–
CNc1[nH]ncc1[N+](=O)[O-],inactive,–
CCN(CC)Cc1nc2sc(C)c(C)c2c(=O)[nH]1,inactive,–
CCCc1cc(-c2n[nH]c(=S)n2Cc2ccccc2)cs1,7.94 µM (active),–
NC(=O)COC(=O)c1sc2cc(F)ccc2c1Cl,inactive,–
